From the supplement of paper PMC11732987, “Enantioselective OTUD7B fragment discovery through chemoproteomics screening and high-throughput optimisation” (Communications Chemistry, 2025)

Tests used:
Test in all cases: log2 ratio of Biotin-Ahx-Ub-VS probe labelling (fragment/DMSO); higher = less target engagement (more negative = stronger competition), active = hit call of the paper (q ≤ 0.05, log2 ratio ≤ -1)
Details in all cases: compound concentration: 200 uM; treatment time: 3 h
[1] = target: T1, USP19 (UniProt O94966)
T1 sequence (whole entry): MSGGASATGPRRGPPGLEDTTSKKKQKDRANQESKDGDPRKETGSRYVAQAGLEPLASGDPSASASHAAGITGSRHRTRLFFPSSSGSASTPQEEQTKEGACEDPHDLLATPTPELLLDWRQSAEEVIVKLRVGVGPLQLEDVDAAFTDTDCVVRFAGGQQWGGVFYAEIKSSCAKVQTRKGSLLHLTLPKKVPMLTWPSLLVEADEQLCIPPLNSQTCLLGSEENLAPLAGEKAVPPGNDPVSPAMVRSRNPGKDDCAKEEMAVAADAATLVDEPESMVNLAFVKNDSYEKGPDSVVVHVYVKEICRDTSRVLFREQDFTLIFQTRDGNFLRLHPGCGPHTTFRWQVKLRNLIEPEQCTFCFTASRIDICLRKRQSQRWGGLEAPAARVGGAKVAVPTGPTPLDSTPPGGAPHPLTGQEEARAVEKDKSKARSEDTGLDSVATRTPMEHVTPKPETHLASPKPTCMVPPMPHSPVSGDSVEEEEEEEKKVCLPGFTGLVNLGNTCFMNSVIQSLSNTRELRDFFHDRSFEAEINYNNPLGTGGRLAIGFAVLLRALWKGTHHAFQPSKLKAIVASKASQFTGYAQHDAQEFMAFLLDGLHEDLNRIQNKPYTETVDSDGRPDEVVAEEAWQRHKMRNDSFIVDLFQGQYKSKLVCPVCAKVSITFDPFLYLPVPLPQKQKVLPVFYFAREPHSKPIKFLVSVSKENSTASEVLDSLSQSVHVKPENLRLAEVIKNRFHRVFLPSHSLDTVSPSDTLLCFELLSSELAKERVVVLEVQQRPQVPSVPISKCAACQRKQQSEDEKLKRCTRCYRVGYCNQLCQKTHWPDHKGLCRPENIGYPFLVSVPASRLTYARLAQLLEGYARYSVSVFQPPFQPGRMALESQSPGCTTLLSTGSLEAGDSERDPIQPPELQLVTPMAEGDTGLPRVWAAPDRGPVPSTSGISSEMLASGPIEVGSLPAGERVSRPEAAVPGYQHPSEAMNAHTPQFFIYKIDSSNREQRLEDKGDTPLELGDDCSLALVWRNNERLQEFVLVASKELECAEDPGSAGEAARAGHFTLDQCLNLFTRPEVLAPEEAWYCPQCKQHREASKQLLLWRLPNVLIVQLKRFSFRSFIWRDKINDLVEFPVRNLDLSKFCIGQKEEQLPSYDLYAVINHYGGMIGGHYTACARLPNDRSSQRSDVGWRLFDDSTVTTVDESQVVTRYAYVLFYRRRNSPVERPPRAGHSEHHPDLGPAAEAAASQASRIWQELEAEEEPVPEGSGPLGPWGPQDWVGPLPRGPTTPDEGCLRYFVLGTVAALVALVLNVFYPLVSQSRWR
In short: (§1)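 Triplicate samples of HEK293T lysate, 495 µg each, received fragment at 200 µM or vehicle for 3 h, followed by Biotin-Ahx-Ub-VS (0.5 µM final) for 1 h. After NeutrAvidin enrichment of labelled DUBs and LysC/trypsin digestion, peptides were run by diaPASEF LC-MS/MS. The values are average log2 fragment/vehicle ratios from global-median-normalised Spectronaut label-free quantities, tested by unpaired t-test on proteins having ≥2 unique peptides.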

[2] = target: T2, USP22 (UniProt Q9UPT9)
T2 sequence (whole entry): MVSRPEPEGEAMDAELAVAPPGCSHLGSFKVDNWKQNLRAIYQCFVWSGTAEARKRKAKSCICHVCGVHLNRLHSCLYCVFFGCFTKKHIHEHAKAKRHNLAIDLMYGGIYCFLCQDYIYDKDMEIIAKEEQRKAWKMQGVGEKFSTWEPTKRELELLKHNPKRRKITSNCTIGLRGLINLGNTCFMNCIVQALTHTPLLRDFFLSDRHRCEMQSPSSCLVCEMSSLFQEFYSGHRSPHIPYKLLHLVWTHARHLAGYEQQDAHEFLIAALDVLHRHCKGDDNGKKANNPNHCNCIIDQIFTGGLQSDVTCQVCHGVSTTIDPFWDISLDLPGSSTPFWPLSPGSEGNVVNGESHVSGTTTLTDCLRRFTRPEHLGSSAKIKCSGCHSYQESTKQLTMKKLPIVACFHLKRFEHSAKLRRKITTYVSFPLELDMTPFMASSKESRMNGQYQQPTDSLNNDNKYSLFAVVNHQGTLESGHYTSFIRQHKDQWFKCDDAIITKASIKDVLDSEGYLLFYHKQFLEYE
In short: as §1

[3] = target: USP24 (UniProt Q9UPU5)
In short: as §1

[4] = target: T3, USP25 (UniProt Q9UHP3)
T3 sequence (whole entry): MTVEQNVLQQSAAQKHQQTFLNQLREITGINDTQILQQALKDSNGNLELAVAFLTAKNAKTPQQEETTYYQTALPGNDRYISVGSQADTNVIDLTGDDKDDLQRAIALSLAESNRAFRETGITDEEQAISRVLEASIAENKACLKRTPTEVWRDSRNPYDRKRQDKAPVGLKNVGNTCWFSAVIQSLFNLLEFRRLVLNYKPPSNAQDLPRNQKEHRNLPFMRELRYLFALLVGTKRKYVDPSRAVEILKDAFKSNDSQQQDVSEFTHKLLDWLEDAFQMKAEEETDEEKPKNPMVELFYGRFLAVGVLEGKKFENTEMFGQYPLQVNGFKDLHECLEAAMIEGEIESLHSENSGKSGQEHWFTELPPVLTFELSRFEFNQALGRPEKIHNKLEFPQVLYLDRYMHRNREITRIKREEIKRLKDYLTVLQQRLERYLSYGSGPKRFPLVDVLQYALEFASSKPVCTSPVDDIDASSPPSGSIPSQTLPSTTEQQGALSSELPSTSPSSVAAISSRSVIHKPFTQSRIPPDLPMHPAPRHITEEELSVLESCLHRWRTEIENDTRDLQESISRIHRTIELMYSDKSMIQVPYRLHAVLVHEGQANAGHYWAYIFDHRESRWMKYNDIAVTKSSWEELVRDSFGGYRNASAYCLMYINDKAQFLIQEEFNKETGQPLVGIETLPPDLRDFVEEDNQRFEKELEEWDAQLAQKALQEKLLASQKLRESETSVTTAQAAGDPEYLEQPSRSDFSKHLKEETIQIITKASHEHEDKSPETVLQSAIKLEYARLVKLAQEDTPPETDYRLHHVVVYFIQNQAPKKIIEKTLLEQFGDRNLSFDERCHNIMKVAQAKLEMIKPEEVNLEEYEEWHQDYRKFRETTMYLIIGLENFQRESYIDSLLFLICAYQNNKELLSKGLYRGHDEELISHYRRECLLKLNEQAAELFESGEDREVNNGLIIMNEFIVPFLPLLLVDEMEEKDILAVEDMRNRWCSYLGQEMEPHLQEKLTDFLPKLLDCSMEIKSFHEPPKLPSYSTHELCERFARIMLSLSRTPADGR
In short: as §1

[5] = target: T4, USP28 (UniProt Q96RU2)
T4 sequence (whole entry): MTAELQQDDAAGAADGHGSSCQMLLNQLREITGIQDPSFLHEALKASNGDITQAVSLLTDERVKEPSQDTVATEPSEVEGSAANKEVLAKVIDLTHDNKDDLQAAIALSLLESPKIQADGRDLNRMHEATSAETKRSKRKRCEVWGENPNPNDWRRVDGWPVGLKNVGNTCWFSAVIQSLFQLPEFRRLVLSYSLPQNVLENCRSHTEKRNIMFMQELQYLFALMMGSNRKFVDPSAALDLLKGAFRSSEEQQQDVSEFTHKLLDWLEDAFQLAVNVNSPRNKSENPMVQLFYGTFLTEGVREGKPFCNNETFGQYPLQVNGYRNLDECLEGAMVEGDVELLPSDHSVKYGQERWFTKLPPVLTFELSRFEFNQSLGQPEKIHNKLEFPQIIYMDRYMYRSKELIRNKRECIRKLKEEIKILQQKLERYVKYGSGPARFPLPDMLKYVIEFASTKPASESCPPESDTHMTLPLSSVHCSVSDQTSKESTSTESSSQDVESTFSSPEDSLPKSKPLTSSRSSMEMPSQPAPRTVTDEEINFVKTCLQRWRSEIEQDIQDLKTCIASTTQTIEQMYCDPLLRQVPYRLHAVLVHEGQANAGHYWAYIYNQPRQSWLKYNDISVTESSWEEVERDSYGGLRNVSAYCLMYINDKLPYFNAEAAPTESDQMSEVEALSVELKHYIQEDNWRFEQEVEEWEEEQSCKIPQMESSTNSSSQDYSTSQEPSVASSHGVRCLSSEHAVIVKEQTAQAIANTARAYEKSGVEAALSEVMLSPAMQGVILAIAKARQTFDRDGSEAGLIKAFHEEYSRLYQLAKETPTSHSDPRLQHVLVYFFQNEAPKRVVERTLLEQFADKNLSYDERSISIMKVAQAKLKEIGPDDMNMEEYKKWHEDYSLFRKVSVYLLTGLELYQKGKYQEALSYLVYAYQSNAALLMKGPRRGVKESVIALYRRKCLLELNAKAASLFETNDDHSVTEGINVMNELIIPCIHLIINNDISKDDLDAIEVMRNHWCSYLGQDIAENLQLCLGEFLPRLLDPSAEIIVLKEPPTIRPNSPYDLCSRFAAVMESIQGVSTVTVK
In short: as §1

Measured: log2 ratio of Biotin-Ahx-Ub-VS probe labelling

Chain of USP24 (Q9UPU5 whole entry): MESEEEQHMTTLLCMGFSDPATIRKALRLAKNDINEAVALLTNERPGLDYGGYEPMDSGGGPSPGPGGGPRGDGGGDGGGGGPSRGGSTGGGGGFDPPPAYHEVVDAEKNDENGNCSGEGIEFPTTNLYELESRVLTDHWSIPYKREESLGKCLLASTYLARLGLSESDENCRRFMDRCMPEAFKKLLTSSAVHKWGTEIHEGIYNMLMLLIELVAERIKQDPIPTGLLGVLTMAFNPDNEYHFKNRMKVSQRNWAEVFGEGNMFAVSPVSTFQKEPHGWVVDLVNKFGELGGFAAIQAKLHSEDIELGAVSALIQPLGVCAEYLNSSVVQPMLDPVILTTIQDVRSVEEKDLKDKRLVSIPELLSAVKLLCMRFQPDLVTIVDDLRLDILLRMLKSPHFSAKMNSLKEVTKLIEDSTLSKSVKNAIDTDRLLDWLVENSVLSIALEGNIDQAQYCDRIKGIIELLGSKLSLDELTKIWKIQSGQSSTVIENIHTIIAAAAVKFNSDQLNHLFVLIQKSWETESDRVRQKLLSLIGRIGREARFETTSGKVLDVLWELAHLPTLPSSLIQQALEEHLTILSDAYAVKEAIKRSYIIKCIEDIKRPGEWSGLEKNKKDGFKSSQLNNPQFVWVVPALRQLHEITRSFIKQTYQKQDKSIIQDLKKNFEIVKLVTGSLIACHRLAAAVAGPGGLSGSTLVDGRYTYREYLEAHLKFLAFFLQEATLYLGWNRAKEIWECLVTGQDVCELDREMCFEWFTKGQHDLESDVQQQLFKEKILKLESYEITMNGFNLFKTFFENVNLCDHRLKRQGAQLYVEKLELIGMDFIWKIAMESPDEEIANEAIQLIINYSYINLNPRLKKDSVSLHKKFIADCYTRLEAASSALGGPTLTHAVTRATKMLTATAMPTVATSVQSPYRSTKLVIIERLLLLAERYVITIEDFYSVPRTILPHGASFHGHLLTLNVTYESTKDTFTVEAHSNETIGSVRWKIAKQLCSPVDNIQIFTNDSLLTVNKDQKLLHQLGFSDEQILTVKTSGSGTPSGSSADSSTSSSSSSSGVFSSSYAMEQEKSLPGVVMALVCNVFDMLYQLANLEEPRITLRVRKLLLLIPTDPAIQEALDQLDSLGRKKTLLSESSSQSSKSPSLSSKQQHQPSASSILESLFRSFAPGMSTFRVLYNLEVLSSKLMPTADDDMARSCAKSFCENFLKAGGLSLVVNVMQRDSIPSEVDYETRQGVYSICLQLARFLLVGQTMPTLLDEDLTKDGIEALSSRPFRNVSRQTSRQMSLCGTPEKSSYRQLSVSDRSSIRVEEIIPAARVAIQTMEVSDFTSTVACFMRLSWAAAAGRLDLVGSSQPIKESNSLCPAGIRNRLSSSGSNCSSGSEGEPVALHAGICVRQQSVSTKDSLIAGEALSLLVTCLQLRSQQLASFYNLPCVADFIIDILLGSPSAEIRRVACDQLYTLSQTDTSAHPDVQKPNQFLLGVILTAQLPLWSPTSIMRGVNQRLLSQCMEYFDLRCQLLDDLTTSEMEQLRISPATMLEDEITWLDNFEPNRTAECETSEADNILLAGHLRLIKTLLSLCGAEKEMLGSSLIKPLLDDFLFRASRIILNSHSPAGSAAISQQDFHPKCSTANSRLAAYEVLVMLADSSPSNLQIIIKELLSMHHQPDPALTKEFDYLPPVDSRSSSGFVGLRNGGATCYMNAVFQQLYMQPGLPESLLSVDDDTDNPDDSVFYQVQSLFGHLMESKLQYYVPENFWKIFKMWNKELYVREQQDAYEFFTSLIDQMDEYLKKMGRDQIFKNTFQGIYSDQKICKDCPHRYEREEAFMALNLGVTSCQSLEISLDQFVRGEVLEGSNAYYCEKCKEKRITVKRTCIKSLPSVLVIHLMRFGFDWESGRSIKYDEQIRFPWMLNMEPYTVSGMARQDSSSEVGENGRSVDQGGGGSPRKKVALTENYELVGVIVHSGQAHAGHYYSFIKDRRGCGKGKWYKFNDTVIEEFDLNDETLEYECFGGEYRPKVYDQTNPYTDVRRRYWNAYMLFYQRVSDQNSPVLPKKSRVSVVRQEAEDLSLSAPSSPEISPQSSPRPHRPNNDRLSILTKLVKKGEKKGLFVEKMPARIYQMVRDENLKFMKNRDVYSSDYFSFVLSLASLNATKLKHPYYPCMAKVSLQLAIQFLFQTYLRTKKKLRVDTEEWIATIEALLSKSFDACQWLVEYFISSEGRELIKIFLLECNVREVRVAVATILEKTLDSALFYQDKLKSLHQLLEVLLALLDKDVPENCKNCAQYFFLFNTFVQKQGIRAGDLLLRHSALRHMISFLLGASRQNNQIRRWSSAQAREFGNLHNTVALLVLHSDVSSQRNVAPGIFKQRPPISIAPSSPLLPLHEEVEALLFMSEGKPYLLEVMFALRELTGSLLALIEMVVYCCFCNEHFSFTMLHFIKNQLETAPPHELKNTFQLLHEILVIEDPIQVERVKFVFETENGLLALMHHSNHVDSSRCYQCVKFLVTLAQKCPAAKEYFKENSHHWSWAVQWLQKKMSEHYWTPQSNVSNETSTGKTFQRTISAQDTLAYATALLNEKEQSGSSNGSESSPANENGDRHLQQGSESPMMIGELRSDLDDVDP

O=C(CCl)NCCC1=CCCCC1
inactive: [1] -0.00951 | [2] -0.0359 | [3] -0.0898 | [4] -0.223 | [5] -0.444
